Assay [1] concerns the target Glutathione peroxidase 1 (Homo sapiens) (UniProt P07203). Kind of assay: Primary qHTS Assay for Inhibitors of Recombinant Selenoprotein Glutathione Peroxidase 1 (GPX1) (AID 1845191). For activity, negative = inhibition: % is set by controls: 0 for no effect and ±100 for the full control effect. Note: nearly all actives have a fitted effect of over 65% in size. The method, boiled down: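 GR-coupled assay: compounds preincubated 30 min at room temperature with GPX1, then reaction started with CHP; final 10 nM GPX1, 1 mM GSH, 0.5 mM CHP, 0.5 mM NADPH, 100 nM GR, 0.01% BSA, pH 7.5 Tris buffer. NADPH fluorescence (340/450 nm) read at 0 and 15 min.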
On the technique in general: In qHTS, concentration-response curves come from the screen itself.

For assay [2], the target named is Phospholipid hydroperoxide glutathione peroxidase GPX4 (Homo sapiens) (UniProt P36969). Description: Primary qHTS Assay for Inhibitors of Recombinant Selenoprotein Glutathione Peroxidase 4 (GPX4) (AID 1845192). Note: nearly all actives have a fitted effect of over 65% in size. The method, boiled down: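 GR-coupled assay: recombinant GPX4 preincubated 30 min with compound at room temperature; final 200 nM GPX4, 1 mM GSH, 0.5 mM cumene hydroperoxide, 0.5 mM NADPH, 100 nM GR, 0.01% BSA, pH 7.5 Tris. NADPH fluorescence (340/450 nm) read at 0 and 15 min.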
Chain of Phospholipid hydroperoxide glutathione peroxidase GPX4 (Homo sapiens) (P36969 whole entry, looked up): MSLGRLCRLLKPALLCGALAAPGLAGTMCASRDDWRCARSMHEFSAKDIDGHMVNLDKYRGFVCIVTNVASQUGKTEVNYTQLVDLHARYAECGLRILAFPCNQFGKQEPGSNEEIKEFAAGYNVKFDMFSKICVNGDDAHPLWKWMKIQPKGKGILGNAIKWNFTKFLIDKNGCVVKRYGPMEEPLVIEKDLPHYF

Assay [3] addresses Luciferin 4-monooxygenase (Photinus pyralis) (UniProt P08659). Kind of assay: Primary firefly luciferase (FLuc) qHTS assay for identification of artifact compounds. (AID 1845220). Note: nearly all actives have a fitted effect of over 60% in size. In outline:
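Enzymatic FLuc inhibition assay: compounds pre-exposed to luciferin/ATP (10 uM each) for 15 min, then purified P. pyralis enzyme at 10 nM added. Read-out: luminescence at 5 min.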

A short description of assay [4]: Primary fluorescence-based thiol-reactive (MSTI) qHTS assay for identification of artifact compounds. (AID 1845221).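 For activity change, negative = thiol reactive: series mostly up to about 54 µM; thiol-reactive compounds lower the probe fluorescence signal.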 Note: nearly all actives have a fitted effect of over 65% in size. Note: potency is the fitted concentration of half-maximal effect. The method, boiled down: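 One-hour, room-temperature, dark incubation of compound with 4 uM MSTI in PBS (pH 7.4, 2% DMSO) precedes a fluorescence read at 525 nm excitation, 598 nm emission; Hill-equation fitting yields concentration-response values.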

Assay [5] concerns Nanoluciferase (engineered Oplophorus gracilirostris luciferase). Kind of assay: Primary Nanoluciferase (NLuc) qHTS assay for identification of artifact compounds. (AID 1845222).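 Note: NLuc secreted into diluted conditioned medium of S16 cells; series mostly up to about 54 µM; 0% = DMSO and -100% = no enzyme.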 The method, boiled down:
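S16 cell supernatant NLuc, 1:55; cpds qHTS; 15 min RT dark; Nano-Glo substrate 1:100, 5 min; luminescence; Hill fit of % inhibition.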

Assay [6] can be described thus: Primary redox qHTS assay for identification of artifact compounds. (AID 1845223).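 Note: 0% = DMSO and 100% = reference compound.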 The method, boiled down: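 Amplex Red (25 uM) and HRP (250 mU/mL) in HBSS, with compounds for 15 min, then 250 uM DTT for 30 min, room temperature, dark. Fluorescence 525/598 nm read; normalized to DMSO and 10 uM DA3003; Hill fit.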

Unmarked numbers belong to inactive results. Results filed as inconclusive are left out. Active and inactive are the calls of the source. Calls come from the whole dose curve; as a rule, active = well fitted curve in the direction sought with a large enough effect; inconclusive = small, poorly fitted or top-dose-only effect, or another doubt; inactive = no such curve, though single readings can be large; an effect the other way counts as inactive or inconclusive.

The source of these data is PubChem BioAssay (NCATS).

Chain of Glutathione peroxidase 1 (Homo sapiens) (P07203 whole entry, looked up): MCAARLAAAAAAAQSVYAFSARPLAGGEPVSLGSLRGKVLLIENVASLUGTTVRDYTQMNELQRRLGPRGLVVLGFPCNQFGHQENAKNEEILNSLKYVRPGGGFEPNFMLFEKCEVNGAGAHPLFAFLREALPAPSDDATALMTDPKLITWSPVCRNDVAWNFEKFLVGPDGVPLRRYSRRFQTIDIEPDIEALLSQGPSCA

Turning to `CO[C@@H]1[C@]2(O)C(=O)N3/C=C\C(C)(C)c4[nH]c5ccccc5c4/C=C\3C(=O)N2[C@]23[C@H](CO)C(C)(C)N2c2ccccc2[C@]13O`, the Potency result in assay [1], in assay [2], in assay [3] and in assay [5] was “inactive” in each case. Moreover, the Potency in assay [4] is 1840 nM (active).

Regarding `CC1CC(=O)[C@]2(O)C(C(=O)OCCc3ccc(O)c(O)c3)=CO[C@@H](O[C@@H]3O[C@H](CO)[C@@H](O)[C@H](O)[C@H]3O)[C@H]12` (stereo not given in full), the Potency result in assay [1], in assay [2], in assay [3], in assay [5] and in assay [6] was “inactive” in each case. For the same compound, in assay [4], the Potency was 2920 nM (active).

In the case of `Cc1cn2cc(CC(=O)N3CCC4(CC3)CN(Cc3ccc(-n5nccn5)cc3Cl)C4)nc2s1`, the Potency entry in assay [1], in assay [2], in assay [3], in assay [4], in assay [5] and in assay [6] was “inactive” throughout.

`CC(=O)O[C@H]1C[C@@]2(C)[C@@H](CC[C@H]3[C@@]4(C)C=CC(=O)[C@@H](C)[C@@H]4[C@H](OC(C)=O)C(=O)[C@@]32C)/C1=C(\CCC=C(C)C)C(=O)O`: the Potency result in assay [1], in assay [2], in assay [3], in assay [4] and in assay [5] was “inactive” throughout.

On to `CCCC/C=C\CCCCCc1cc(=O)c2ccccc2n1C`, for which the Potency entry in assay [1], in assay [2], in assay [3], in assay [4], in assay [5] and in assay [6] was “inactive” each time.

Consider `O=C(/C=C/c1ccc(O)c(O)c1)O[C@H]1[C@H](OC2CCCCC2O)O[C@H](CO)[C@@H](O)[C@@H]1O` (stereo not given in full), for which the Potency entry in assay [1], in assay [2], in assay [3], in assay [5] and in assay [6] was “inactive” each time. In addition, the Potency in assay [4] is 2070 nM (active).

In the case of `C/C=C/C=C/C(O)=C1/C(=O)[C@]2(C)C(=O)[C@@](C)(O)[C@H]1[C@H]([C@@]1(C)OC(=O)C(C)=C1O)[C@H]2C(=O)CC/C=C/C`, the Potency result in assay [1], in assay [2], in assay [3] and in assay [5] was “inactive” throughout. Further, the Potency in assay [4] was 4120 nM (active).

Regarding `CC(=O)OC1CC(=O)C2(C)C3CC4=C(OC(C)CC4=O)OC3(C)CCC2C1(C)C` (stereo not given), the Potency result in assay [1], in assay [2], in assay [3] and in assay [5] was “inactive” each time. The Potency in assay [4] was 11600 nM (active).

`CCC(C)/C=C(C)/C=C/C1=CC2=C(Cl)C(=O)C(C)(OC(C)=O)C(=O)C2=CN1C(CC(=O)O)C(=O)O` (stereo not given): the Potency entry in assay [1], in assay [2], in assay [3] and in assay [5] was “inactive” throughout. Moreover, the Potency in assay [4] was 733 nM (active).

In the case of `O=C(/C=C/N1C[C@@H]2C[C@@H]1CN2c1ccccn1)c1ccccc1O`, the Potency entry in assay [1], in assay [2], in assay [3], in assay [4] and in assay [5] was “inactive” each time.

Consider `COc1ccc(CC(NC(C)=O)C(=O)O)cc1` (stereo not given), for which the Potency result in assay [1], in assay [2], in assay [3] and in assay [5] was “inactive” each time. Further, the Potency in assay [4] was 4740 nM (active).

As for `C[C@]12CC/C(=N\OCC(=O)O)C=C1CC[C@@H]1[C@@H]2[C@@H](O)C[C@@]2(C)[C@H]1CC[C@]2(O)C(=O)CO`, the Potency result in assay [1], in assay [2], in assay [3], in assay [4], in assay [5] and in assay [6] was “inactive” in each case.

Turning to `O=C(/C=C/c1ccc(O)c(O)c1)O[C@H]1[C@@H]2C=CO[C@@H](O[C@@H]3O[C@H](CO)[C@@H](O)[C@H](O)[C@H]3O)[C@@H]2[C@@]2(CO)O[C@@H]12`, the Potency entry in assay [1], in assay [2], in assay [3], in assay [5] and in assay [6] was “inactive” throughout. Also, in assay [4], the Potency was 2070 nM (active).

For `C=C1C2CCC3C(CCC4[C@@]3(C)CCC[C@@]4(C)C(=O)O)(C2)[C@@H]1OC(=O)/C(C)=C\C` (stereo not given in full), the Potency entry in assay [1], in assay [2], in assay [3], in assay [4] and in assay [5] was “inactive” each time.

For `C[C@H]1CCN2C[C@]34C[C@@]5(C(=O)Nc6c5ccc5c6OC=CC(C)(C)O5)C(C)(C)C3C[C@]12C(=O)N4C` (stereo not given in full), the Potency result in assay [1], in assay [2], in assay [3], in assay [4], in assay [5] and in assay [6] was “inactive” throughout.

For `C=C1C2(C)CC3C4(C)C=CC(=O)OC(C)(C)C4CCC3(C)C1(C(=O)OC)C(=O)C(C)(O)C2=O` (stereo not given), the Potency entry in assay [1], in assay [2], in assay [3], in assay [4], in assay [5] and in assay [6] was “inactive” throughout.

Take `O=C(Nc1ccn(Cc2c(F)cccc2C(F)(F)F)n1)c1c(F)cccc1F`: the Potency result in assay [1] and in assay [2] was “inactive” in each case. In assay [3], the outcome is “inactive [at 11.6 µM]”. The activity change, negative = thiol reactive in assay [4] is 27.2% [at 11.5 µM]. Also, the activity, negative = inhibition in assay [5] is 3.13% [at 11.6 µM]. For the same compound, the redox activity (% of DA3003) in assay [6] is -0.702% [at 11.5 µM].

Take `CCOc1nc2c(N)ncnc2n1CC`: the Potency entry in assay [1], in assay [2], in assay [3], in assay [4], in assay [5] and in assay [6] was “inactive” in each case.
